Screening data from PubChem.
In the library only some 6.1% were active in any assay of this set; here they are far more common.
HepG2 tox – kills HepG2 cells in TGF-b inhibitor counter-screen. 0.76% of 410,000 active. Potency, µM (titrated, usually from 46.1 µM), hits mostly cytotoxic. AID 588856. HepG2 CAGA-GFP viability, ATP luminescence, 18 h
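HepG2 CAGA-GFP cells (1000/well, DMEM with 1% FBS) received compound, then TGF-beta at 500 pg/mL final, and were incubated 18 hours at 37 degrees C. Viability was read by CellTiter-Glo luminescence. Media-only wells were set as complete cell-killing and DMSO as no toxicity.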
ATXN viability – reduces viability in counter-screen for ATXN expression inhibitors. S2 cells (HEK-293 line with an ATXN2-luciferase reporter) viability, CellTiter-Fluor protease fluorescence, 24 h. Potency, µM (series often up to 56.7 µM), actives largely listed as cytotoxic. 0.49% of 400,000 active. AID 651635; further: nearly all actives have a fitted effect of over 40% in size
VP16 counter – counter-screen for ROR gamma inhibitors: Gal4-VP16 reporter | Drosophila S2 Gal4-VP16 UAS-luciferase, luminescence, 20 h | Potency, µM (titrated, usually from 53.6 µM), actives largely listed as inhibitors | 3.5% of 310,000 active;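 further: Gal4-VP16 expression switched on by copper sulfate through the metallothionein promoter; nearly all actives have a fitted effect of over 50% in size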
ATXN2 expr inh – inhibitors of ATXN2 expression | HEK-293 ATXN2-luciferase reporter, luminescence, 24 h | Potency, µM (series often up to 57 µM), actives largely listed as inhibitors | 0.72% of 360,000 active; further: nearly all actives have a fitted effect of over 55% in size
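ATXN2-luciferase reporter cells (luciferase flanked by upstream and downstream ATXN2 gene portions) were treated 24 h at 37 °C with compounds at up to 57 uM. SteadyGlo luminescence gave expression; GF-AFC fluorescence gave viability.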
TGFb inhibitor – blocks TGF-b signaling; HepG2 CAGA-GFP TGF-b/SMAD3 reporter, GFP fluorescence, 18 h; TGF-beta stimulated, 500 pg/mL final; Potency, µM (top dose mostly 46.1 µM), usual class: inhibitors; 1.2% of 410,000 active; further: nearly all actives have a fitted effect of over 65% in size
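Inhibition was scored as loss of TGF-beta-induced (500 pg/mL final, 18 hours, 37 degrees C) GFP in HEPG2 cells carrying a CAGA-GFP reporter, in DMEM with 1% FBS. Well GFP was summed per cell; Activity was normalised to unstimulated and stimulated DMSO wells, then concentration-response fitting.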
RORg inh – blocks mouse ROR gamma transcriptional activity. P51450. Drosophila S2 Gal4-RORgamma UAS-luciferase reporter, 20 h. Potency, µM (titrated, usually from 53.6 µM), hits mostly inhibitors. 5.4% of 310,000 active; further: nearly all actives have a fitted effect of over 60% in size
Target sequence (P51450 whole entry, looked up, the tested form may be a part): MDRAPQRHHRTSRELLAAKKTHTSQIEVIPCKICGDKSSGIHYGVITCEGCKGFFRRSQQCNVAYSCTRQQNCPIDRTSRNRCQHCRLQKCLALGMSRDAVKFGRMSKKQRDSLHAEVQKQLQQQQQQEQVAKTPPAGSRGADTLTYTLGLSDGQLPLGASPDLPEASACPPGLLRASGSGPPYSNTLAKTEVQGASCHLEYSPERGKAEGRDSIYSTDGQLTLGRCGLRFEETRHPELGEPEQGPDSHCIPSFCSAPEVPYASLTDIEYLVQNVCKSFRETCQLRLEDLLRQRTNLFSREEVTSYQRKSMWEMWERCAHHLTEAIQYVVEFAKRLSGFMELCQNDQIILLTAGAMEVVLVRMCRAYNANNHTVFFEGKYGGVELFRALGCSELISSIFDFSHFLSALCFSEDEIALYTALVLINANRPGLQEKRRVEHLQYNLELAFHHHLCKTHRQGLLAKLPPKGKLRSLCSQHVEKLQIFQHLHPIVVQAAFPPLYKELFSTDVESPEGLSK
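Stably transfected Drosophila Schneider cells are the test system, with ROR gamma fused to Gal4 and luciferase under UAS control; luminescence is read after 20 hr of 700 uM copper sulfate induction at ambient temperature.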
A number is an active result; i = inactive; ? = inconclusive; nt = no result shown; [ ] = another dose, or the depositor's remark. The call rests on the fitted dose curve; in most records, active means well fitted curve in the direction sought with a large enough effect; inconclusive means small, poorly fitted or top-dose-only effect, or another doubt; inactive means no such curve, though single readings can be large; an effect the other way counts as inactive or inconclusive.

SMILES | HepG2 tox | ATXN viability | VP16 counter | ATXN2 expr inh | TGFb inhibitor | RORg inh
Cc1ccc2c(c1)Cc1nc3ccccc3nc1-2 | i | ? | 14µM | ? | i | 10µM
COc1c(-c2coc3cc4c(cc3c2=O)CC(OC(C)=O)C(C)(C)O4)ccc2c1C=CC(C)(C)O2 (stereo not given) | nt | nt | 1.3µM | nt | nt | 2.5µM
O=C(NNC(=O)c1ccccc1OCc1ccccc1)c1ccccc1F | i | ? | i | i | i | i
COc1ccc(C(=O)CC(=O)C(=O)Nc2cccc(F)c2)cc1 | i | i | 7.1µM | i | i | 7.1µM
O=C(CCCN1C(=O)/C(=C/c2ccccc2Cl)SC1=S)Nc1ccccn1 | i | i | ? | 17µM | ? | 1.8µM
CCOC(=O)CNC(=O)O[C@@H]1C(=O)c2cc(OC)ccc2O[C@H]1c1ccc(OC)c(Br)c1 | nt | nt | i | nt | nt | i
CCOc1ccc(-c2c(C(=O)N/N=C/c3c[nH]c4ccccc34)nnn2-c2nonc2N)cc1 | i | i | 3.2µM | i | ? | ?
COc1nccnc1NS(=O)(=O)c1ccc(N=Cc2c(C)[nH]n(-c3ccc(C)c(C)c3)c2=O)cc1 | 10µM | i | i | i | ? | i
Cc1ccc2c(c1)-c1c(c(C(=O)NCCc3ccccc3)nn1C)CS2 | i | i | nt | i | i | nt
CCN(CC)c1ccc2cc(-c3nc4ccccc4[nH]3)c(=O)oc2c1 | i | nt | i[0.365 µM] | i | i | 2.82µM
CCOc1ccccc1C(=O)NCc1ccc2c(c1)CCN2C(C)=O | i | nt | nt | nt | i | nt
CCOC(=O)C1=C(C)N(C)C(=S)NC1c1cc(OC)ccc1OC (stereo not given) | i | i | ? | i | i | 14.1µM
COc1ccc(C2/C=C\CN(C(=O)c3ccc(C)cc3)C(C)C(=O)N2Cc2ccc(F)cc2)cc1 (stereo not given) | i | nt | i | nt | ? | i
O=C1Nc2ccccc2N=C(c2ccc3c(c2)OCO3)C1N(CCc1ccccc1)C(=O)CSc1ncccn1 (stereo not given) | i | 7.9µM | nt | i | ? | nt
CN(C)CCCNc1nc2cc(-c3ccsc3)sc2c(=O)n1C | i | i | nt | i | i | nt
O=c1[nH]c(=S)[nH]c2sc3c(c12)CCCCCC3 | i | i | ? | i | i | 14µM
CCCCCNc1nc(N2CCCC2)c2c(c1C#N)CCN(C)C2 | 22µM | ? | i | i | ? | i
COc1cccc(-c2cc(NCc3cccc(C)c3)ncn2)c1 | nt | nt | i | nt | nt | i
CCOC(=O)c1cnc(-n2cc(C)cn2)nc1Nc1ccccc1OCC | i | i | i | i | i | 1.78µM
COCc1ccc(CN2CCC(n3nccc3NC(=O)CCOc3ccccc3)CC2)o1 | i | i | ? | i | i | 8.9µM
O=C(CSc1nc2ccccc2s1)NNC(=S)Nc1ccc(Br)cc1 | i | i | ? | i | ? | 0.891µM
COc1ccc(/C(C)=N/N2C(C)CCCC2C)c(OC)c1 (stereo not given) | i | i | ? | i | i | 13µM
CCn1c(-c2cccc(S(=O)(=O)N3CCCC3)c2)n[nH]c1=S | i | ? | i | nt | i | ?
CNC(=O)C1CCC(Cn2c(=O)c3sccc3n(Cc3ccc(F)cc3)c2=O)CC1 (stereo not given) | i | i | nt | i | i | nt
CC(/C=N/Nc1nc(C)cc(=O)[nH]1)=C\c1ccccc1 | i | i | ? | i | i | i
SMILES | HepG2 tox | ATXN viability | VP16 counter | ATXN2 expr inh | TGFb inhibitor | RORg inh
CC(C)(C)OC(=O)NCCCC[C@H](NC(=O)c1[nH]cnc1C(=O)N[C@@H](Cc1ccccc1)C(=O)OC(C)(C)C)C(=O)OC(C)(C)C | i | ? | ? | i | ? | 7.9µM
Cc1ccc(Cl)cc1NC(=S)NCc1cccn1C | i | i | 7.9µM | i | i | 7.1µM
CCCCc1ccc(C(=O)COC(=O)c2ccc3nc(C)c(C)nc3c2)cc1 | i | nt | nt | nt | i | nt
O=C(c1oc2ccccc2c1CSCc1ccccc1)N1CCN(c2ncccn2)CC1 | i | i | i | ? | 16µM | ?
COC(=O)N/N=C/c1cc(Cl)c(OCc2ccccc2F)c(OC)c1 | 10µM | i | i | i | i | i
Nc1c(-c2nc(-c3cccs3)no2)nnn1-c1ccccc1Cl | i | nt | nt | nt | i | nt
CCOC(=O)N/N=C/c1ccccc1F | i | ? | i | i | i | i
CC(C)C(=O)Nc1ncc(C(F)(F)F)cc1Cl | i | i | i | i | i | i
C=CCn1c(-c2ccc3ncccc3c2)n[nH]c1=S | i | nt | ? | nt | i | ?
CC1(C)OC(c2ccccc2)=C/C(=C\C=N\NC(=O)c2ccncc2)O1 | i | ? | 0.56µM | ? | ? | 0.4µM
OC(c1ccc(F)c(F)c1)c1nc(-c2cccc(C(F)(F)F)c2)cs1 (stereo not given) | 20µM | ? | nt | i | ? | nt
Fc1ccc(-c2n[nH]c(=S)n2Cc2ccccc2)cc1 | i | i | 11µM | i | i | 2.8µM
COc1ccc(-c2nc(C)ncc2N=Nc2ccccc2)cc1 | i | i | i | i | i | i
C(=C\c1ccccc1)/C=N/Nc1nncc(-c2ccccc2)n1 | nt | nt | 3.16µM | nt | nt | 2.24µM
C/C(=C\C(=O)OCCCCCCCCC(=O)O)C[C@@H]1OCC(C[C@H]2O[C@H]2[C@@H](C)[C@H](C)O)[C@@H](O)[C@H]1O (stereo not given in full) | nt | nt | i | nt | nt | i
Cc1ccc(C)c(-n2c(-c3cccnc3)n[nH]c2=S)c1 | i | i | i[10 µM] | i | i | 10µM
COc1ccc(COC[C@H](C)[C@H](O[Si](C)(C)C)[C@@H](C)[C@H]2OC(=O)[C@H]2C)cc1 | i | nt | i | nt | i | i
O=c1c2ccccc2nc(/C=C/c2cc(Br)ccc2O)n1CCO | 12.6µM | i | nt | nt | ? | nt
O=C(COc1ccc(/C=N/NC(=O)c2ccccc2)cc1)Nc1ccc([N+](=O)[O-])cc1 | i | i | i | i | i | i
Cc1ccccc1CSc1ncc(Cl)c(C(=O)Nc2nc3ccc(F)cc3s2)n1 | i | i | nt | i | ? | nt
CCC(C)(C)NC(=O)COc1ccc(C(=O)c2ccccc2)cc1 | i | i | 13µM | i | i | i
O=c1c(Br)c(N2CCCC2)cnn1-c1ccccc1 | i | i | i | i | i | i
N#CC(C#N)=C(Nc1ccc(F)cc1)SCc1cccc(Br)c1 | i | ? | 7.9µM | ? | 1.6µM | ?
c1cc2c(cc1C1CCCCC1)c1c3n2CCN=C3CCC1 | i | i | i | i | ? | i
COc1ccc(CCNc2oc(COc3ccccc3F)nc2C#N)cc1OC | i | i | i | i | i | ?
COc1cccc(NC(=O)COc2cccc(-n3cnnn3)c2)c1 | i | i | i | i | i | i
c1ccc2c(CCC3CCNCC3)c[nH]c2c1 | nt | i | nt | nt | nt | nt
COc1ccc(OC(C)C(=O)NCc2nc(-c3ccc(Cl)cc3)no2)cc1 (stereo not given) | i | i | nt | ? | ? | nt
Cc1sc2nc(SCC(=O)NCc3ccco3)n(CCc3ccccc3)c(=O)c2c1C | i | ? | ? | ? | i | 13µM
O=C(CCCc1nc(-c2ccccc2)no1)NCc1cccnc1 | i | i | 5.6µM | i | i | ?
